{"source": "PubChem BioAssay (NCATS)", "note": "Records with an inconclusive call do not appear. Values without a mark were called inactive. Calls of active or inactive are those of the source.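 Rule for the calls: active = dose-dependent loss of cell ATP signal giving a full or clear fitted curve, ranked by lower potency value; inconclusive = weak partial curve or response only at the top dose; inactive = no loss of viability signal.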 Potency is the fitted concentration of half-maximal effect.", "data": [{"assay": "Cell Viability - Jurkat (AID 426);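 note: cells exposed to compound for 40 hours at 37 °C before ATP read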", "details": "qHTS", "description": "NIH Chemical Genomics Center [NCGC]\nNIH Molecular Libraries Screening Centers Network [MLSCN]\nNational Institutes of Environmental Health Sciences [NIEHS]\nNational Toxicology Program [NTP]\nWe have developed a 1536-well cell-based assay for quantitative high throughput screening (qHTS) against a number of cell lines to determine in vitro cytotoxicity of small molecules. This particular assay uses the Jurkat cell line (Clone E6-1) which is derived from the human T cell leukemia.\nNCGC Assay Protocol Summary:\nThe CellTiter-Glo luminescent cell viability assay (Promega) is a homogeneous method to measure the number of viable cells in culture. The end point readout of this assay is based on quantitation of intracellular ATP, an indicator of metabolic activity, using the luciferase reaction. Luciferase catalyzes the oxidation of beetle Luciferin to oxyluciferin and light in the presence of ATP. The luminescent signal is proportional to amount of ATP present.\nUsing the CellTiter-Glo luminescent cell viability assay, the amount of cellular ATP was measured in the Jurkat cell line with complete culture medium following compound treatment for 40 hours. The assay was performed in opaque white Kalypsys 1536-well plates. In the screen, tamoxifen and doxorubicin were used as positive controls. Library compounds were measured for their ability to cause acute toxicity in the cell line, as reflected by a decrease in intracellular ATP levels, in a concentration-dependent manner. […] AC50 values were determined from concentration-response data modeled with the standard Hill equation.\nqHTS protocol for CellTiter Glo Jurkat cellular assay\n[Step] [Parameter] [Value] [Description]\n1. Reagent; 5 uL; 5000 Jurkat cells/well\n3. Controls; 23 nL; Tamoxifen 0.34 uM to 100 uM & Doxorubicin 0.02 nM to 100 uM\n4. Time; 40 hr; 37 °C incubation\n5. Reagent; 5 uL; CellTiter Glo reagent\n6. Time; 20 min; Room Temperature\n7. Detection; Luminescence; Viewlux plate reader\nKeywords: cell viability, cytotoxicity, Jurkat cell line, luminescence, NTPHTS, NTPHTS_NCGC, NIEHS, EPA, DSSTox, MLSMR, MLSCN, NIH Roadmap, qHTS, NCGC", "values": [{"smiles": "CCCCOC(C)=O", "Potency": "> 92 µM"}, {"smiles": "C=C(C)CCl", "Potency": "> 92 µM"}, {"smiles": "Cl/C=C/Cl", "Potency": "> 92 µM"}, {"smiles": "Cl/C=C/CCl", "Potency": "> 92 µM"}, {"smiles": "Oc1cccc(Cl)c1Cl", "Potency": "> 92 µM"}, {"smiles": "c1ccc(OCC2CO2)cc1", "note": "(stereo not given)", "Potency": "> 92 µM"}, {"smiles": "Nc1ccc2ccccc2c1", "Potency": "> 92 µM"}, {"smiles": "CC(Cl)CCl", "note": "(stereo not given)", "Potency": "> 92 µM"}, {"smiles": "ClC(Cl)(Cl)C(Cl)(Cl)Cl", "Potency": "> 92 µM"}, {"smiles": "c1ccc(NNc2ccccc2)cc1", "Potency": "> 92 µM"}, {"smiles": "C=CC(=O)OC", "Potency": "> 92 µM"}, {"smiles": "O=S(=O)(O)F", "Potency": "> 92 µM"}, {"smiles": "C=CC#N", "Potency": "> 92 µM"}, {"smiles": "S=c1[nH]c2ccccc2[nH]1", "Potency": "> 92 µM"}, {"smiles": "CCCCCC[N+](=O)[O-]", "Potency": "> 92 µM"}, {"smiles": "CC(C)(C)c1ccccc1O", "Potency": "> 92 µM"}, {"smiles": "C[N+](=O)[O-]", "Potency": "> 92 µM"}, {"smiles": "COc1ccccc1N", "Potency": "> 92 µM"}, {"smiles": "CCOS(C)(=O)=O", "Potency": "> 92 µM"}, {"smiles": "ClCCOCOCCCl", "Potency": "> 92 µM"}, {"smiles": "S=C1NCCN1", "Potency": "> 92 µM"}, {"smiles": "N#CCc1ccccc1", "Potency": "> 92 µM"}, {"smiles": "Oc1ccc(Cl)c(Cl)c1", "Potency": "> 92 µM"}, {"smiles": "O=Cc1ccc(Cl)cc1Cl", "Potency": "> 92 µM"}, {"smiles": "CN(C)c1ccc(N)cc1", "Potency": "72.8 µM (active)"}, {"smiles": "Nc1ncc([N+](=O)[O-])s1", "Potency": "> 92 µM"}, {"smiles": "CN(C)C(=O)Nc1ccc(Cl)cc1", "Potency": "> 92 µM"}, {"smiles": "O=C(Cl)c1ccccc1F", "Potency": "> 92 µM"}, {"smiles": "BrC(Br)Br", "Potency": "> 92 µM"}, {"smiles": "c1ccc2c(c1)CCNC2", "Potency": "> 92 µM"}, {"smiles": "O=[N+]([O-])c1ccccc1O", "Potency": "> 92 µM"}, {"smiles": "Cc1ccc(N=C=O)cc1N=C=O", "Potency": "> 92 µM"}, {"smiles": "COC(=O)Nc1nc2ccccc2[nH]1", "Potency": "3.38 µM (active)"}, {"smiles": "Nc1c(Cl)cc([N+](=O)[O-])cc1Cl", "Potency": "> 92 µM"}, {"smiles": "Oc1cccc(Cl)c1", "Potency": "> 92 µM"}, {"smiles": "CC(=O)NNc1ccccc1", "Potency": "> 92 µM"}, {"smiles": "ClCCCCl", "Potency": "> 92 µM"}, {"smiles": "Clc1cccc(Cl)c1Cl", "Potency": "> 92 µM"}, {"smiles": "Oc1cc(Cl)cc(Cl)c1", "Potency": "> 92 µM"}, {"smiles": "CC(C)(Cl)[N+](=O)[O-]", "Potency": "> 92 µM"}]}]}
